Experimental data: PubChem BioAssay (NCI)
“And” between values parts separate entries of the source, which are not always exact repeats. Equal entries are not always repeated. Compounds without any hit were thinned out: in the full panel of roughly 83,000, 20% have a hit.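 For each line, cells grew in 96-well plates with the test compound present at a single concentration for 48 hours.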 A number with no mark means an inactive call. The source made the active and inactive calls. The calls were made as follows: active = growth percent below 10; inactive = the rest.

Tested on: MDA-MB-468 breast
Assay: NCI-60 one-dose screen, 48 h (100 = growth as untreated, 0 = no growth, -100 = all killed)
Details: 10 µM unless noted

Row | SMILES | growth
1 | C#CC[C@@H]1C[C@]2(C)[C@H]3CC=C4[C@H]5[C@@H](C)[C@H](C)CC[C@]5(C(=O)NCCCCN)CC[C@@]4(C)[C@]3(C)CC[C@H]2C(C)(C)[C@H]1OC(C)=O | 81%
2 | N#CC1C(c2ccc(Cl)cc2)=Nc2c(c(-c3ccccc3)nn2-c2ccccc2)C12C(=O)Nc1ccc(Cl)cc12 (stereo unspecified) | 26.3%
3 | CC(O)CN(CCO)CCN(CCO)CC(C)O (stereo unspecified) | 94.8%
4 | COc1cc(/C=N/NC(=O)Cn2c(C(C)C)nc3ccccc32)ccc1O | 84.9%
5 | CCCCCCCCCCCCCCCCCCOc1ccccc1CC(=O)OCC[N+]1(C)CCOCC1 | 51.9%
6 | COc1ccc(CNCCN2C(=O)c3ccc4c5c(ccc(c35)C2=O)C(=O)N(CCNCc2ccc(OC)cc2)C4=O)cc1 | -94.3% (active)
7 | COc1cc2c3c(c4c5ccccc5[nH]c4c2c(OC)c1OC)C(=O)N(CCN1CCOCC1)C3=O | 65.7%
8 | COc1ccc(/C(=C\c2ccc3c(c2)OCO3)C(=O)Nc2nc3ccccc3s2)cc1OC | 90.5%
9 | Cc1ccsc1-c1ccc2c(c1)COC2(CCCN(C)C)c1ccc(F)cc1 (stereo unspecified) | -8.34% (active)
10 | COc1cc(-c2c3c(nc4c2c(C)nn4-c2ccccc2)-c2ccccc2C(=O)C3=O)cc(OC)c1OC | 88.9%
11 | COc1ccc(-c2cc(-c3ccc(Cl)cc3)c(C#N)c(=O)n2CCCCC(=O)Nc2ccccc2N)cc1 | 47.9%
12 | CC/C=C\C[C@H](O)C/C=C1/C(=O)C=C[C@@H]1C/C=C\CCCC(=O)O | 28.7%
13 | c1ccc2cc(C[n+]3ccn(Cc4ccc5ccccc5n4)c3)ccc2c1 | -26.3% (active) and -3.7% (active)
14 | O=C(Nc1nc(-c2ccccc2)cs1)c1cc(O)c(O)c(O)c1 | 46.3%
15 | CC(C)[C@H]1COC(=O)N1[C@@H]1C(=O)N([C@@H](CCC(=O)N2CCN(C3CCCC3)CC2)C(=O)N[C@@H]2CCCc3ccccc32)[C@@H]1/C=C/c1cccc(Br)c1 | -21.6% (active)
16 | O=C(/C=C/c1cccc(Cl)c1)c1ccc(O)c(CN2CCN(c3cc4c(cc3F)c(=O)c(C(=O)O)cn4C3CC3)CC2)c1 | 28.8%
17 | Cn1c(=O)c2c(ncn2CCC(=O)Nc2ccc(F)cc2)n(C)c1=O | 106%
18 | COc1cc2c(c(OC)c1OC)CCC(c1cccc(C(=O)Nc3ccc([N+](=O)[O-])cc3)c1)O2 (stereo unspecified) | 38.2%
19 | COc1cccc2nc(Nc3cccc(NC(=O)c4ccc(N5CCN(C)CC5)c(C(F)(F)F)c4)c3)ccc12 | 20.2%
20 | O=C(Oc1ccc[nH]c1=O)c1cc([N+](=O)[O-])cc([N+](=O)[O-])c1 | 119%
21 | CCCCn1sc(=O)n(Cc2ccc(CNC(=O)OCc3ccc4c(Br)cc(Br)c(O)c4n3)cc2)c1=O | 27.3%

Row | SMILES | growth
22 | Cc1cccc(C)c1NC(=O)Nc1ccccc1 | 77.6%
23 | O=C(/C=C/c1cccc(B(O)O)c1)c1cccc(B(O)O)c1 | -84.9% (active)
24 | O=C(Nc1nc2ccccc2s1)c1ccc(F)cc1 | 94.1%
25 | NS(=O)(=O)c1ccc(Br)cc1 | 102%
26 | COc1ccc2c(c1)Oc1nc(N)c(C#N)c(N)c1C2Sc1ccc(C)cc1 (stereo unspecified) | -45.8% (active)
27 | CC(C)(C)n1cc(-c2ccnc(NCCCNS(=O)(=O)c3ccccc3)c2)c(-c2ccccc2)n1 | 25.1%
28 | CCO/C=N/C1=C(C#N)C(c2ccc(Cl)cc2)c2sc3c(CC)cccc3c2O1 (stereo unspecified) | -33.4% (active)
29 | COc1cc2nc(-c3ccc(C(F)(F)F)cc3)cc(OCCCN3CCCCC3)c2cc1OC | 52.5%
30 | O=C(C1CCCCC1)[C@@H]1[C@]2(C(=O)NC3CCCCC32)[C@@H]2CCCN2[C@@]12C(=O)NC1CCC(Cl)CC12 (stereo partly specified) | -67% [100 µM] (active)
31 | O=C1Nc2ccccc2/C1=C/C(=O)c1ccc(N2CCCC2)cc1 | 5.3% (active)
32 | O=C1OC(Oc2ccc(Br)cc2)(c2ccccc2)c2ccccc21 (stereo unspecified) | 69.8% and 75.1%
33 | Cc1c(C(=O)Nc2nc3ccccc3[nH]2)cnn1-c1ccccn1 | 112%
34 | c1ccc(Nc2nc3c(s2)CCc2c[nH]cc2-3)nc1 | 83.6%
35 | Clc1ccc(C2=NN(c3ccccc3)[C@H](c3cn(-c4ccccc4)nc3-c3ccccc3)C2)cc1 | 109%
36 | O=C(/C=C/c1ccc(Cl)cc1)c1ccc(Nc2nc(NCCO)nc(N3CCOCC3)n2)cc1 | 69.4%
37 | c1ccc(CCNc2c3ccccc3nc3ccccc23)cc1 | -11.4% (active)
38 | COc1ccc(C2=Cn3c(CCC(=O)c4nc5ccccc5[nH]4)nnc3SC2)cc1 | 77.4%
39 | C[N+](C)=c1ccc2nc3c(cc(Nc4ccccc4)c4ccccc43)oc-2c1 | -14.8% (active)
40 | CCCCCCC(C(=O)OCC)(C(=O)OCC)C1CCCCCC1 | 112%
41 | CC(C)N1C(=O)S/C(=C2/SC(=O)N(C(C)C)C2=O)C1=O | 94.5%
42 | CC/C(=C(\c1ccc(O)cc1)c1ccc(OCCN(C)CCN(C)C(=O)CCCCC(=O)c2c(C)[nH]c(/C=C3\N=C(c4ccc[nH]4)C=C3OC)c2C)cc1)c1ccccc1 | 80%

Row | SMILES | growth
43 | CCNc1cc2c(cc1Br)-c1ccccc1C2=O | 50.2%
44 | Cc1cn(-c2cc(F)cc(NC(=O)c3ccc(C)c(Nc4nccc(-c5cccnc5)n4)c3)c2)cn1 | -63.4% (active)
45 | ClCC(Cl)C1CCC(Cl)C(Cl)C1 (stereo unspecified) | 114%
46 | Cc1ccc2c(c1)O/C(=C\c1ccc([N+](=O)[O-])o1)C2=O | 23.3%
47 | O=C(Nc1ccncc1)C(=O)c1cn(S(=O)(=O)c2cccc3ccccc23)c2ccccc12 | 19.5%
48 | Oc1[nH]c2ccccc2c1Nn1c(N=N/C=c2/ccc3c(c2)C=NN=3)n[nH]c1=S | 107%
49 | C=C1C(=O)O[C@H]2[C@H]1CC/C(COC(=O)CCSSCCC(=O)OC/C1=C/CC[C@@]3(C)O[C@H]3[C@H]3OC(=O)C(=C)[C@@H]3CC1)=C\CC[C@@]1(C)O[C@@H]21 | -54% (active)
50 | NS(=O)(=O)c1nnc(/N=C/c2c(O)[nH]c3ccccc23)s1 | 109%
51 | O=C(/C=C1\C(=O)N(Cc2ccc([N+](=O)[O-])cc2)c2ccccc21)c1ccc(OCCN2CCCC2)cc1 | 59.4%
52 | COc1cc(/C=C/C(=O)c2ccc(Cl)cc2)cc(CN2CCCCC2)c1O | 93.2%
53 | CCCCc1nc(Cl)c(CO)n1Cc1ccc(-c2ccccc2-c2nn[nH]n2)cc1 | 96.4%
54 | Cc1cc(N2CCCCCC2)nc(NC2CCCC(Nc3ccnc4cc(Cl)ccc34)C2)n1 (stereo unspecified) | -63.9% (active)
55 | CC1CCC(C(C)C)C(NN)C1 (stereo unspecified) | 110%
56 | CCCCCCc1cc(N=Nc2ccc(S(=O)(=O)Nc3cc(C)nc(C)n3)cc2)c(O)cc1O | 102%
57 | CCc1nc(N)nc(N)c1-c1ccc(Cl)cc1 | 62.5%
58 | CCCCCCCCCCN=C(c1ccc(N(C)C)cc1)c1ccc(N(C)C)cc1 | -8.69% (active)
59 | NC(=S)NN=C1CCC(C2CCCCC2)CC1 (stereo unspecified) | 50.9% and 46.9%
60 | C/C=C(/C)C(=O)OC1C=C(CO)C(=O)C(OC(=O)C(C)(O)C(C)Cl)C1C(C)C (stereo unspecified) | -51.9% (active)
61 | CCn1c(SCC(=O)Nc2cccc(C(=O)/C=C/c3ccc(C)cc3)c2)nc2ccccc2c1=O | 58.7%
62 | OCCCCc1nccc2c1[nH]c1ccccc12 | 92.9%
63 | Cc1cc(Cc2cc(C)c(N)cc2N)c(N)cc1N | 95.4%

Row | SMILES | growth
64 | CN1CCN(Cc2ccc(NC(=O)c3cncc(C#Cc4cnccc4C(F)(F)F)c3)cc2C(F)(F)F)CC1 | 84.4%
65 | CNc1ccccc1C(N)=O | 105%
66 | Cc1ccc(N)cc1[N+](=O)[O-] | 115%
67 | COc1cc(-c2csc(NC(=O)Nc3ccc(C(F)(F)F)cc3)n2)cc(OC)c1OC | -8.63% (active)
68 | Cn1cnc2c(F)c(Nc3ccc(Br)cc3Cl)c(C(=O)NOCCO)cc21 | 92.5%
69 | COc1ccc(-c2nc3sc(-c4ccccc4)c(-c4ccccc4)n3c2/C=C/c2ccc(F)cc2)cc1 | 82.7%
70 | OCc1cnccc1NC12CC3CC(CC(C3)C1)C2 | 99.2%
71 | CC1CN(C(C)C)C(=S)N(c2ccccc2)C1=O (stereo unspecified) | 84.3%
72 | COc1cc(NC(C)CCCN)c2ncccc2c1Oc1ccc(Cl)cc1 (stereo unspecified) | 58.6%
73 | Nc1nc(Nc2ccccc2SSc2ccccc2Nc2nc(N)nc(-c3cccs3)n2)nc(-c2ccsc2)n1 | 115%
74 | COc1ccc2nc(SCC(=O)Nc3ccccc3C)[nH]c2c1 | 98%
75 | Cc1ccc(/C=C/C(=O)c2cccc(OCCCOc3cccc(C(=O)/C=C/c4ccc(C)cc4)c3)c2)cc1 | 89.9%
76 | O=S(=O)(NCCCNc1cc(-c2cn(-c3ccccc3)nc2-c2cccc(O)c2)ccn1)c1ccc(Cl)cc1 | -15.9% (active)
77 | O=C1C(Cl)=C(Nc2cccc3cc4ccccc4nc23)C(=O)c2ccccc21 | 40.9%
78 | COc1ccc(/C=N/NC(=O)Cn2nnc3ccccc32)cc1 | 103%
79 | CCCCCCNC(=O)Oc1ccc(/C(=C(\C)c2ccc(OC)cc2)c2ccc(OCCN3CCCCC3)cc2)cc1 | 75.6%
80 | COc1cc(/C=N/NC(=O)Cn2c(-c3ccc(C)o3)nc3ccccc32)ccc1OCc1ccccc1 | 76.6%
81 | COc1cc2c(c(OC)c1OC)C(=O)CC(c1cccc(C(=O)Nc3ccccc3Br)c1)O2 (stereo unspecified) | 79.1%
